Measurements reported in PubChem BioAssay.
For some of these results: Measured potencies and affinities stand elsewhere. Calls of active or inactive are those of the source. Unless noted, no rule for the calls is given here.

Tests used:
[1] = antimalarial activity against Dd2 strain (AID 2302;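 active = growth inhibition above 50% at the single 2 µM test dose, taken to imply half-maximal potency below 2 µM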;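 also: 0% = DMSO untreated growth and 100% = chloroquine plus artemisinin killed control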); conditions: P. falciparum Dd2 in RBCs, LDH growth readout, 72 h; at 2 µM; hits give high values
[2] = HepG2 cytotoxicity, primary screen, cytotoxicity control for P. falciparum antimalarial project, cell-based, ATP luminescence (AID 2303;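 active = inhibition above 50%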;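 also: 0% = DMSO wells and 100% = digitonin-killed cells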); conditions: HepG2 viability, 24-48 h, at 10 µM, hits give high values
[3] = biological target: L-lactate dehydrogenase (Plasmodium falciparum (isolate CDC / Honduras)) (UniProt Q27743); assay: PfLDH activity inhibition – cell lysate, 3D7 strain, counter-screen for P. falciparum growth inhibition project (AID 2304);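 also: 0% = vehicle and 100% = reference inhibitor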; conditions: P. falciparum 3D7 crude extract, LDH APAD/NBT absorbance; at 2 µM; hits give high values
[4] = inhibition of 3D7 malaria parasite growth – strain 3D7 (AID 2306);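 also: 0% = DMSO wells and 100% = chloroquine plus artemisinin control wells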; conditions: P. falciparum 3D7 erythrocytic growth, LDH absorbance, 72 h; at 2 µM; hits give high values
[5] = biological target: Calcium-dependent protein kinase 1 (Plasmodium falciparum (isolate 3D7)) (UniProt P62344); assay: PfCDPK1 kinase inhibitors, biochemical, TCAMS library (AID 1159585; cut-off not given, nearly all actives have IC50 up to about 0.98 µM;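 also: inhibitors leave more ATP so luminescence rises with inhibition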); conditions: recombinant PfCDPK1, Kinase-Glo ATP depletion luminescence
[6] = biological target: Plasmodium falciparum protein kinase 6 (PK6, PF3D7_1337100) (UniProt Q8IDW1); assay: PfPK6 kinase inhibitors, biochemical, TCAMS library (AID 1159586); conditions: recombinant PfPK6, Kinase-Glo ATP depletion luminescence
[7] = biological target: Protein kinase 7 (PK7), Plasmodium falciparum 3D7 (PF3D7_0213400) (UniProt Q7YTF7); assay: inhibition of Plasmodium PK7 catalytic activity – biochemical, TCAMS antimalarial set, Kinase-Glo luminescence (AID 1159587); conditions: recombinant PfPK7, Kinase-Glo ATP depletion luminescence
[8] = biological target: Calcium-dependent protein kinase 4 (Plasmodium falciparum (isolate 3D7)) (UniProt Q8IBS5); assay: PfCDPK4 kinase inhibitors, biochemical, TCAMS library (AID 1159588; cut-off not given, nearly all actives have IC50 up to about 0.91 µM); conditions: recombinant PfCDPK4, Kinase-Glo ATP depletion luminescence
Calcium-dependent protein kinase 4 (Plasmodium falciparum (isolate 3D7)), sequence (Q8IBS5 whole entry, looked up): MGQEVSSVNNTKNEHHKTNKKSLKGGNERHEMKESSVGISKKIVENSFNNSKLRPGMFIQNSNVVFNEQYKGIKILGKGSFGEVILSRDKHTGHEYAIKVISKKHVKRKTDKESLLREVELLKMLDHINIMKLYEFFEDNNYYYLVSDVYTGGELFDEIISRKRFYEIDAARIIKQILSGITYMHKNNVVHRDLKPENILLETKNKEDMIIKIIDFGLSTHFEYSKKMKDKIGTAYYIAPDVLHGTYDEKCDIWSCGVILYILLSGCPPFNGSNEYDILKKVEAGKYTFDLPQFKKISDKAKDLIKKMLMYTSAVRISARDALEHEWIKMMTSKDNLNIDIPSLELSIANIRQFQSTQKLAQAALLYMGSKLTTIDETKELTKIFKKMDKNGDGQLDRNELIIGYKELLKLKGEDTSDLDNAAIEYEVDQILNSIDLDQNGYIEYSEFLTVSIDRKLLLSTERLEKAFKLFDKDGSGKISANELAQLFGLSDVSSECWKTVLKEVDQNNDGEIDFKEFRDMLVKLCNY

Calcium-dependent protein kinase 1 (Plasmodium falciparum (isolate 3D7)), sequence (P62344 whole entry, looked up): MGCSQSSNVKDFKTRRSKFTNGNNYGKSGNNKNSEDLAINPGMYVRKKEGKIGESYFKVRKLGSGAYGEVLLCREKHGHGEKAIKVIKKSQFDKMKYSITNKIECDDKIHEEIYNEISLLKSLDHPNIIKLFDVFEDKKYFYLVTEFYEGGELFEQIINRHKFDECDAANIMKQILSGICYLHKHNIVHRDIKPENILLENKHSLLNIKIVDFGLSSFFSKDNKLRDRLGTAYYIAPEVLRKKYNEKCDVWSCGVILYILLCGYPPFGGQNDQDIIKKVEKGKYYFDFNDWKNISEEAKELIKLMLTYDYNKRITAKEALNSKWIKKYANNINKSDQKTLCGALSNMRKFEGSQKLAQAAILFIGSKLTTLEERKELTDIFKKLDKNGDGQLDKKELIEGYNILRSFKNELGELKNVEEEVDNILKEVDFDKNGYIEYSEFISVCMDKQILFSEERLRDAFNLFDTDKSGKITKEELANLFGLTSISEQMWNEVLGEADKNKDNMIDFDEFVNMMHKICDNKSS
Protein kinase 7 (PK7), Plasmodium falciparum 3D7 (PF3D7_0213400), sequence (Q7YTF7 1-343): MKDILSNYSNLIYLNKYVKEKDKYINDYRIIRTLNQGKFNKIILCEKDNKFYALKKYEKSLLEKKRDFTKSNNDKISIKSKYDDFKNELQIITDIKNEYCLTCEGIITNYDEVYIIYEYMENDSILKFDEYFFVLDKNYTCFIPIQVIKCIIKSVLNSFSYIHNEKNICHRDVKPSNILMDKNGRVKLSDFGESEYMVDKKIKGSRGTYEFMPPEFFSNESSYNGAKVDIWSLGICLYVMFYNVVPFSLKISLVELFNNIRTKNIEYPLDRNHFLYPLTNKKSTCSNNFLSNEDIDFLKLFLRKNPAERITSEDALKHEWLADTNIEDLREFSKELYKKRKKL
L-lactate dehydrogenase (Plasmodium falciparum (isolate CDC / Honduras)), sequence (Q27743 whole entry, looked up): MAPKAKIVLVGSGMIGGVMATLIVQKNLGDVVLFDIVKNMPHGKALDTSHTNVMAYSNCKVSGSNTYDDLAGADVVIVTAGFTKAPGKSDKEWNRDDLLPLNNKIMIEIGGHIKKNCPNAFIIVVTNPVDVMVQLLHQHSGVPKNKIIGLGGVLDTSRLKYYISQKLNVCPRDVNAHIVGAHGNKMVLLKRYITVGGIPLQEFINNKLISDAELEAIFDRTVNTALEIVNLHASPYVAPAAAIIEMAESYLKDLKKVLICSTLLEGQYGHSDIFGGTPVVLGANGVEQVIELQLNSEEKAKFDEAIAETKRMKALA
Plasmodium falciparum protein kinase 6 (PK6, PF3D7_1337100), sequence (Q8IDW1 1-305): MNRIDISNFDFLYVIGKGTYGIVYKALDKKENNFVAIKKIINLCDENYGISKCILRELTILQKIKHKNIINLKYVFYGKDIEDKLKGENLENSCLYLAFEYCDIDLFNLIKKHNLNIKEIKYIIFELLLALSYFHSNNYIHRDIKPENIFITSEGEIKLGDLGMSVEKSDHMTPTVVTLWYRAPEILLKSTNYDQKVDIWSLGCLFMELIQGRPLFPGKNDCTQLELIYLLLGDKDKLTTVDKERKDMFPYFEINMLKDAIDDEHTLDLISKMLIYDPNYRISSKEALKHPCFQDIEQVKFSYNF

CC(C)(C)c1ccc(NC(=O)c2ccc(CN3CCCN(Cc4cccc(C#N)c4)CC3)cc2)cc1
active: inhibition [2] 54% | growth inhibition [4] 99%
inactive: growth inhibition [1] 12% | inhibition [3] -5% | outcome [5] | outcome [6] | outcome [7] | outcome [8]

Cc1ccc(OCC2CCN(c3ncc(C(=O)NCCCN4CCCC4=O)cc3Cl)CC2)cc1
active: growth inhibition [1] 71% | growth inhibition [4] 94%
inactive: inhibition [2] 7% | inhibition [3] 0% | outcome [5] | outcome [6] | outcome [7] | outcome [8]

CCN(CC)CCN(Cc1ccc(-c2ccc(C(F)(F)F)cc2)cc1)C(=O)Cn1c(CCc2cccc(F)c2F)nc(=O)c2cc(F)c(F)cc21
inactive: inhibition [2] 41% | inhibition [3] -5% | outcome [5] | outcome [6] | outcome [7] | outcome [8]
active: growth inhibition [1] 56% | growth inhibition [4] 100%

O=C(NC1CCN(CC2(c3ccccc3F)CCCC2)CC1)c1ccn[nH]1
inactive: inhibition [2] -5% | inhibition [3] -1% | outcome [5] | outcome [6] | outcome [7] | outcome [8]
active: growth inhibition [1] 91% | growth inhibition [4] 93%

CN1CCN(CCCN(Cc2ccc(-c3cccc(CNC4CCCC4)c3)cc2)C(=O)Nc2ccccc2)CC1
inactive: inhibition [2] 28% | inhibition [3] -3% | outcome [5] | outcome [6] | outcome [7] | outcome [8]
active: growth inhibition [1] 76% | growth inhibition [4] 92%

O=C(Nc1ccc(Cl)c(C(F)(F)F)c1)c1ccc(C(=O)Nc2ccc(Cl)c(C(F)(F)F)c2)cc1
active: growth inhibition [4] 88%
inactive: growth inhibition [1] 27% | inhibition [2] 9% | inhibition [3] -2% | outcome [5] | outcome [6] | outcome [7] | outcome [8]

O=C(Nc1ccccc1F)NC1CCN(c2ccnc(Nc3ccc(F)cc3)n2)CC1
inactive: inhibition [2] 13% | inhibition [3] -4% | outcome [5] | outcome [6] | outcome [7] | outcome [8]
active: growth inhibition [1] 63% | growth inhibition [4] 99%

CC(C)N1CCCN(C(=O)C2CCN(c3ccc(C(=O)N4CCCC4)cn3)CC2)CC1
inactive: growth inhibition [1] 12% | inhibition [2] 41% | inhibition [3] 1% | outcome [5] | outcome [6] | outcome [7] | outcome [8]
active: growth inhibition [4] 86%

COc1ccc(-c2ccc(NC(=O)c3cccc(Cl)c3)cc2)cc1CNC(C)C
active: growth inhibition [1] 88% | growth inhibition [4] 100%
inactive: inhibition [2] 26% | inhibition [3] 1% | outcome [5] | outcome [6] | outcome [7] | outcome [8]

Cc1cc(-c2ccc(NC(=O)N3CCc4cc(Cl)c(N5CCN(C)CC5)cc43)cc2)ccc1C#N
inactive: inhibition [3] -2% | outcome [5] | outcome [6] | outcome [7] | outcome [8]
active: growth inhibition [1] 83% | inhibition [2] 100% | growth inhibition [4] 101%

CCNc1cc(C(=O)N[C@@H](Cc2ccccc2)[C@H](O)CNCCc2cc(OC)cc(OC)c2)cc(N2CCCCS2(=O)=O)c1
inactive: growth inhibition [1] 28% | inhibition [2] 3% | inhibition [3] 0% | outcome [5] | outcome [6] | outcome [7] | outcome [8]
active: growth inhibition [4] 89%

CC(C)(C)c1ccc(S(=O)(=O)Nc2ccccc2N2CCOCC2)cc1
inactive: inhibition [2] 11% | inhibition [3] 1% | outcome [5] | outcome [6] | outcome [7] | outcome [8]
active: growth inhibition [1] 60% | growth inhibition [4] 90%

O=C(CCc1cnc[nH]1)Nc1cccc(-c2ccc(-c3nc4ccc(F)cc4[nH]3)s2)c1
active: growth inhibition [1] 69% | growth inhibition [4] 101%
inactive: inhibition [2] 17% | inhibition [3] -3% | outcome [5] | outcome [6] | outcome [7] | outcome [8]

COc1ccc2nccc([C@@H](O)CN3CCC(NCCOc4cccc(C(F)(F)F)c4Cl)CC3)c2c1
inactive: inhibition [2] 13% | inhibition [3] -3% | outcome [5] | outcome [6] | outcome [7] | outcome [8]
active: growth inhibition [1] 98% | growth inhibition [4] 100%

COc1ccc2nccc([C@@H](O)CN3CCC(NCc4ccc5c(c4)sc(=O)n5C)CC3)c2c1
inactive: inhibition [2] 10% | inhibition [3] -6% | outcome [5] | outcome [6] | outcome [7] | outcome [8]
active: growth inhibition [1] 72% | growth inhibition [4] 100%

O=C(Nc1ccc(S(=O)(=O)N2CCOCC2)cc1)c1cc(-c2cc(Cl)ccc2O)n[nH]1
inactive: inhibition [2] 40% | inhibition [3] -3% | outcome [5] | outcome [6] | outcome [7] | outcome [8]
active: growth inhibition [1] 59% | growth inhibition [4] 96%

O=C(Nc1n[nH]c2nc(-c3ccco3)c(Br)cc12)c1ccc(CN2CCCC2)cc1
inactive: inhibition [2] 1% | inhibition [3] 2% | outcome [5] | outcome [6] | outcome [7] | outcome [8]
active: growth inhibition [1] 53% | growth inhibition [4] 101%

O=C(/C=C/c1ccc(Cl)c(Cl)c1)N1CCC(CCN2CCC(c3c[nH]c4cnccc34)CC2)CC1
active: growth inhibition [1] 100% | inhibition [2] 93% | growth inhibition [4] 101%
inactive: inhibition [3] -2% | outcome [5] | outcome [6] | outcome [7] | outcome [8]

CCn1cnc2c(N3CCCC3=O)cc(C(=O)N[C@@H](Cc3ccccc3)[C@H](O)CNC3CCCCC3)cc21
active: growth inhibition [1] 94% | growth inhibition [4] 98%
inactive: inhibition [2] -2% | inhibition [3] -5% | outcome [5] | outcome [6] | outcome [7] | outcome [8]

COCCNC(=O)c1ccc(OC2CCN(Cc3ccc(F)c(F)c3)CC2)c(Cl)c1
inactive: inhibition [2] 8% | inhibition [3] -2% | outcome [5] | outcome [6] | outcome [7] | outcome [8]
active: growth inhibition [1] 73% | growth inhibition [4] 88%
